Screening data from PubChem.
MITF act – activators of MITF-driven TRPM1 promoter activity in SK-MEL-5 cells | SK-MEL-5 TRPM1-promoter luciferase, 24 h; % of positive control, neutral wells = 0 | activation, % at 12.5 µM | hit rate 0.75% among 300,000;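 active = mean activation of at least 80% with every replicate also reaching 80%; inconclusive = mean reaches 80% but some replicate falls short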;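 note: 0% = neutral control wells and 100% = parthenolide positive control wells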
esBAF inh – inhibitors of esBAF chromatin remodeling in mouse ES cells. hit rate 2% among 350,000. AID 602393. Bmi1-luciferase knock-in reporter, 24 h; 100% = twice the neutral-well signal. reporter increase, % at 12.5 µM; in the data active = activation above about 40%; inconclusive = no clear call, values can overlap the other calls;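 note: 0% = median of the plate's neutral control wells and 100% = double that signal; a rise in the Bmi1 reporter signal indicates esBAF inhibition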
SMARCA2 activ – increases SMARCA2 function in MMTV reporter cells; MG213 cells, MMTV-luciferase reporter, dexamethasone, overnight; activation, % at 9.1 µM; hit rate 1% among 370,000; AID 652017; in the data active = activation above about 7.8%;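 note: 0% = vehicle wells and 100% = reference activator wells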
FGF22 binding – binders of recombinant human FGF22 by thermal shift | AID 651658 | hit rate 1.5% among 340,000 | Q9HCT0 | activity (Tm shift, normalised), % at 9.99 µM | SYPRO orange fluorescence; percent of sucrose octasulfate shift, DMSO zero;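 active = mean Tm shift, scaled 0 neutral to 100 positive control, at about 1.3% or above, every replicate too, limit read from the data; inconclusive = no clear call, values can overlap the other calls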
Wnt act – activates Wnt/beta-catenin signaling in a reporter cell assay; activator, plate reader; activation, % at 9.35 µM; hit rate 1.2% among 300,000; AID 743398; in the data active = activation above about 30%, passing the limit was not always enough; inconclusive = no clear call, values can overlap the other calls;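 note: 0% = neutral control wells and 100% = positive control wells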
AF4-AF9 inh – MLL-AF4/AF9 protein interaction inhibition; P42568; AlphaScreen, biotin-AF4 peptide binding to FLAG-AF9; inhibition, % at 10 µM; hit rate 0.47% among 350,000;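 active = every replicate reaching a set inhibition limit, whatever the replicate mean, cut at about 25% in these data; inconclusive = mean inhibition reaches that limit but some replicates miss it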;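 note: 0% = plate neutral control median and 100% = total signal loss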
Target sequence (P42568 whole entry, looked up): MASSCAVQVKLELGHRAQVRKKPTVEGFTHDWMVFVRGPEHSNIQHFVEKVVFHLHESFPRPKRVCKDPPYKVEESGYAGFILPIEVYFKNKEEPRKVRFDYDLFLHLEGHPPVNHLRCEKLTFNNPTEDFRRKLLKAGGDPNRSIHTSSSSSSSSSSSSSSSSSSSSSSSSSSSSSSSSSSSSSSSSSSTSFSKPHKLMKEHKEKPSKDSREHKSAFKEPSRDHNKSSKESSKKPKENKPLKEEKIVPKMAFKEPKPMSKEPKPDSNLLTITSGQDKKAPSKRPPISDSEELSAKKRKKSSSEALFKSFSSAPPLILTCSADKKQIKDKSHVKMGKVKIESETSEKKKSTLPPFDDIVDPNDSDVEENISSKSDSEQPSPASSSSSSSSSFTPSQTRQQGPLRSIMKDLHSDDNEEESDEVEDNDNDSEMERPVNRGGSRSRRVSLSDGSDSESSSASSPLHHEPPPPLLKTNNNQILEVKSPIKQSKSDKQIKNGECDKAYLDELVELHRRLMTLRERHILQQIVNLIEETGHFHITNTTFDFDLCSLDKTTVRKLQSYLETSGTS
SMARCA2 conf – confirmation of SMARCA2 (BRM) function activators; activation, % at 9.1 µM; MG213 cells, MMTV-luciferase with dexamethasone, luminescence, overnight; MG213 cells expressing E1A, Rb sequestered; DMSO wells 0%, reference activator 100%; shares compounds with SMARCA2 activ; hit rate 30% among 3,500; AID 652260;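 active = activation above its plate's cutoff, the mean activation of tested wells plus 3 SD, cut at about 7.9% in these data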
VP16 Luc act – GAL4-VP16 reporter activation counter-screen. shares compounds with SMARCA2 activ. HEK293 GAL4-VP16 pG5luc reporter, luciferase luminescence; scaled: DMSO wells 0%, SAHA wells 100%. activation, % at 9.1 µM. hit rate 41% among 3,500;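 active = activation above the solvent-only control well mean plus 3 SD, averaged across control plates, cut at about 5.2% in these data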
* = called active by the depositor; u = inconclusive; x = no result shown. Rows were chosen to be rich in hits. Some 4.3% of all compounds tested hit in one or more screens of this group.

SMILES | MITF act | esBAF inh | SMARCA2 activ | FGF22 binding | Wnt act | AF4-AF9 inh | SMARCA2 conf | VP16 Luc act
CC(=O)c1cccc(-c2ccnc3c2CC(C(=O)NCc2ccc(N4CCN(C)CC4)cc2)O3)c1 (stereo not drawn) | x | x | 8.7* | -0.1 | -2.9 | 1.3 | 2.5 | 4.6
O=C(Nc1ccc(Cl)cn1)c1ccc([N+](=O)[O-])o1 | -31.4 | x | 10.8* | 42.9* | 54.0* | 1.1 | 13.8* | 3.9
CCN1CCN(c2ccc(NC(=O)c3ccco3)cc2)CC1 | 86.0* | x | 8.3* | -0.2 | 15.8 | -1.5 | 5.5 | 5.0
O=C(NCc1cccnc1)Nc1ccc(Cl)c(Cl)c1 | 21.4 | 29.9 | 8.1* | -0.1 | 2.3 | 2.3 | 1.0 | 3.3
COc1cc(O)c2c(=O)c3c(OC)c(O)ccc3oc2c1 | 45.8 | 34.6 | 9.7* | 0.1 | 22.6 | 0.5 | 9.0* | 4.5
O=C(Nc1cc(S(=O)(=O)N2CCCCC2)ccc1Cl)C1=NN(c2ccccc2)C(=O)CC1 | -7.8 | 0.8 | -1.2 | 0.0 | 4.6 | 0.5 | x | x
Fc1cccc(-c2ccc(C3[C@H]4CNC[C@@H]3N4Cc3cccnc3)cc2)c1 (stereo partly drawn) | x | x | x | x | x | 4.9 | x | x
CCCNC(=O)Nc1ccc2c(c1)OC[C@H](C)N(CCC(F)(F)F)C[C@@H](C)[C@@H](OC)CN(C)C2=O | x | 3.3 | x | 0.0 | x | -0.8 | x | x
Cc1cnc(C(=O)Nc2nnc(C)s2)cn1 | 9.3 | x | -0.2 | x | 1.9 | x | x | x
COc1cc2c(cc1OC)C(CSc1ccccc1C(=O)O)=NC(C)(C)C2 | 7.8 | x | 9.3* | 0.1 | 1.4 | 13.8 | 9.4* | 5.8*
CC1CCc2c(sc(NC(=O)C3CCCO3)c2C#N)C1 (stereo not drawn) | 127.5* | u | 14.4* | 41.9 | 7.2 | -0.5 | 3.7 | 11.6*
O=C1C(=Cc2cccs2)C(=O)c2ccccc21 | 9.4 | x | -1.8 | 0.1 | x | 0.4 | x | x
C[C@@H]1CN([C@@H](C)CO)C(=O)CCCn2nncc2CO[C@H]1CN(C)C(=O)Nc1ccc(N2CCN(C)CC2)cc1 | x | -6.9 | -3.5 | -0.2 | -0.9 | 11.7 | x | x
Cc1noc(C)c1S(=O)(=O)Nc1cccc2c1O[C@H](CN(C)C(=O)Nc1ccc3c(c1)OCO3)[C@H](C)CN([C@@H](C)CO)C2=O | x | -1.5 | x | -0.3 | x | 0.5 | x | x
CC1CCCCN1C(=O)CSc1nnc(-c2ccccc2O)o1 (stereo not drawn) | 31.7 | 26.6 | 8.9* | -0.4 | 13.5 | 2.8 | 1.7 | 10.1*
Cc1cccc(NC(=O)CCc2c(C)nn(-c3ccc(N4CCOCC4)nn3)c2C)c1 | 31.6 | 29.5 | 1.4 | 0.0 | -0.7 | 1.7 | x | x
Cc1cc2nc(-c3nnnn3-c3c(C)cccc3C)c(=O)[nH]c2cc1C | x | x | 8.0* | -0.3 | -2.7 | 1.0 | -3.1 | 0.7
CCOC(=O)C1=C(C)N=c2s/c(=C/c3ccc(OCC(=O)O)cc3)c(=O)n2C1c1cc(OC)c(OC)c(OC)c1 (stereo not drawn) | -1.4 | 0.8 | 9.1* | -0.6 | 0.4 | 5.2 | -2.4 | 0.7
NC(=O)C1CCCN(C(=O)CCc2nnc(C3(c4ccc(Cl)cc4)CCC3)o2)C1 (stereo not drawn) | 16.7 | x | 1.9 | 0.3 | -2.3 | -0.3 | x | x
COc1cccc(C(=O)Nc2ccc3[nH]ncc3c2)c1 | 40.8 | -0.1 | 9.4* | 1.1 | 7.8 | -3.6 | 8.9* | 15.1*
CCCS(=O)(=O)Nc1ccc(Nc2c3ccccc3nc3ccccc23)c(OC)c1 | x | x | 15.1* | -1.2 | -1.9 | 14.8 | 23.6* | 2.7
CNS(=O)(=O)c1cc(NC(=O)c2cccc3cccnc23)ccc1C | 14.9 | 24.8 | 0.3 | -0.4 | 9.7 | 3.8 | x | x
O=C(O)c1cccc(Nc2ccnc(Nc3cccc(C(=O)O)c3)n2)c1 | -27.2 | -74.0 | 8.0* | 0.0 | -1.3 | 4.4 | 7.7 | 2.0
COc1cccc(NC(=O)C[C@@H]2CC[C@H]3[C@H](COc4ccc(NC(=O)C5CCCCC5)cc4C(=O)N3C)O2)c1 | x | 1.8 | x | -0.2 | x | 0.0 | x | x
